TRPM1 prom inh = inhibitors of MITF-driven TRPM1 promoter in melanoma cells. SK-MEL-5 TRPM1 promoter luciferase, 24 h. actives 0.83% (n = 330,000). inhibition, % at 12.5 µM;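 active = mean inhibition across replicates of 60% or more, whatever share of single replicates reaches that level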
TROY NFkB inh = blocks TROY-dependent signaling in reporter cells; inhibition, % at 10 µM; AID 1347056; Q293 LMP1-TROYcd NF-kB luciferase reporter, 4 h; actives 0.98% (n = 360,000);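 active = compounds whose plate-normalised and pattern-corrected inhibition of the luciferase reporter signal at the single screening dose is 50% or more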
EBV LMP1 NFkB = reduces LMP1-driven NF-kappaB luciferase signal; LMP1-induced NF-kappaB luciferase reporter cells, luminescence; inhibition, % at 12.5 µM; actives 0.69% (n = 350,000); AID 504558; in the data active = inhibition above about 41%;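 note: 0% = neutral control wells and 100% = reference inhibitor control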
Shn3 inh set2 = reduces Shn3 3'UTR luciferase signal in osteoblasts. Clone20 osteoblast Shn3 3'UTR firefly luciferase, 24 h. actives 0.52% (n = 360,000). inhibition, % at 12.5 µM. AID 588674;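 active = mean inhibition of at least 75% with every replicate also reaching 75%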;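 note: 0% = median of neutral control wells and 100% = pilot-screen positive control compound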
Peg3 promoter = inhibitors of Peg3 promoter. AID 588405. inhibition, % at 20 µM. actives 1.7% (n = 360,000). HeLa PEG-Prom luciferase reporter, luminescence, overnight;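 active = inhibition of at least 50% at 20 µM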
TWEAK-Fn14 inh = TWEAK-Fn14 signaling inhibition; TWEAK-stimulated Fn14 reporter cells, luciferase luminescence, 8 h; inhibition, % at 10 µM; actives 2% (n = 360,000); in the data active = inhibition above about 50%
* = called active by the depositor. Sampled rows, rich in hits. Any-hit rate of the full collection: about 4.1%.

Screening COc1cccc(Nc2ncnc3ccccc23)c1 returned TRPM1 prom inh -79, TROY NFkB inh -33, EBV LMP1 NFkB -10, Shn3 inh set2 -45, Peg3 promoter -233 and TWEAK-Fn14 inh 6.
Screening O=C(Nc1ncccc1O)c1ccc2c(c1)OCCO2 returned TRPM1 prom inh -21, TROY NFkB inh -4, EBV LMP1 NFkB 32, Shn3 inh set2 -134, Peg3 promoter -146 and TWEAK-Fn14 inh -5.
Screening CC1(C)NC(=O)N(CC(=O)O)C1=O returned TRPM1 prom inh 7, TROY NFkB inh 6, EBV LMP1 NFkB -6, Shn3 inh set2 3, Peg3 promoter 10 and TWEAK-Fn14 inh -8.
Screening Cn1ncc2c(O/N=C(\N)c3ccc(C(F)(F)F)cc3)ncnc21 returned TRPM1 prom inh 9, TROY NFkB inh 13, EBV LMP1 NFkB -11, Shn3 inh set2 27, Peg3 promoter 107* and TWEAK-Fn14 inh -17.
`COc1cc(CO)cc(Br)c1OCC(=O)Nc1cccc2ccccc12` gave TRPM1 prom inh 8, TROY NFkB inh -14, EBV LMP1 NFkB 6, Shn3 inh set2 -1, Peg3 promoter 20 and TWEAK-Fn14 inh -4.
`CCOc1cccc(NC(=O)Cc2cccs2)c1` gave TRPM1 prom inh -6, EBV LMP1 NFkB 1, Shn3 inh set2 -4, Peg3 promoter -35 and TWEAK-Fn14 inh 110*.
For COc1cc(/C=C2/C(=O)ON=C2C)cc(Cl)c1O the results were TRPM1 prom inh 18, TROY NFkB inh 6, EBV LMP1 NFkB -7, Shn3 inh set2 75, Peg3 promoter 13 and TWEAK-Fn14 inh -5.
COc1ccc(CCNC(=O)c2ccccc2NC(=O)CN2CCN(c3ccccc3O)CC2)cc1 was read as TRPM1 prom inh 2, TROY NFkB inh 24, EBV LMP1 NFkB 9, Shn3 inh set2 1, Peg3 promoter 52* and TWEAK-Fn14 inh 41.
Screening CC(C)CCNC(=O)c1ccc(Cn2c(=S)[nH]c3ccccc3c2=O)cc1 returned TRPM1 prom inh 0, TROY NFkB inh -4, EBV LMP1 NFkB 3, Shn3 inh set2 27, Peg3 promoter 16 and TWEAK-Fn14 inh 8.
`COc1ccc(-c2sc(Nc3ccccc3)n[n+]2-c2ccccc2)cc1Br` gave TRPM1 prom inh -4, TROY NFkB inh 11, EBV LMP1 NFkB 4, Shn3 inh set2 10, Peg3 promoter -10 and TWEAK-Fn14 inh -11.
CNc1nc2cc([N+](=O)[O-])c([N+](=O)[O-])cc2nc1NC was read as TRPM1 prom inh 36, TROY NFkB inh 27, EBV LMP1 NFkB 30, Shn3 inh set2 81, Peg3 promoter 4 and TWEAK-Fn14 inh 51*.
Screening O=C(Nc1cc(Sc2nc3ccccc3s2)cc([N+](=O)[O-])c1)c1cccc(F)c1F returned TRPM1 prom inh -15, TROY NFkB inh 24, EBV LMP1 NFkB 8, Shn3 inh set2 33, Peg3 promoter 21 and TWEAK-Fn14 inh 58*.
Screening CC(=O)CC1=NC(C)(C)Cc2ccccc21 returned TRPM1 prom inh 13, TROY NFkB inh 53*, EBV LMP1 NFkB -6, Shn3 inh set2 -9, Peg3 promoter -4 and TWEAK-Fn14 inh 20.
`Cc1ccc(-c2nn3c(C)nnc3s2)cc1NC(=O)c1ccc(-c2ccc(Cl)cc2Cl)o1` gave TRPM1 prom inh 100*, TROY NFkB inh 26, EBV LMP1 NFkB 0, Shn3 inh set2 58, Peg3 promoter 103* and TWEAK-Fn14 inh -34.
Screening O=C(CN1CCN(c2ncc(C(F)(F)F)cc2Cl)CC1)NCCNc1ncc(C(F)(F)F)cc1Cl returned TRPM1 prom inh 11, EBV LMP1 NFkB 2, Shn3 inh set2 45, Peg3 promoter 42 and TWEAK-Fn14 inh 76*.
O=C(NNC(=O)c1ccccc1-n1cccc1)c1ccc(Cl)cc1 was read as TRPM1 prom inh 8, TROY NFkB inh -13, EBV LMP1 NFkB 0, Shn3 inh set2 4, Peg3 promoter 3 and TWEAK-Fn14 inh 83*.
For N=c1c(C(=O)NCCc2ccccc2)cc2c(=O)n3ccccc3nc2n1Cc1ccco1 the results were TRPM1 prom inh -13, TROY NFkB inh 29, EBV LMP1 NFkB -11, Shn3 inh set2 12, Peg3 promoter 19 and TWEAK-Fn14 inh 75*.

Screening data as filed in PubChem.
